# Measured values from the supplement of paper PMC7393113.
# ± gives the standard deviation of the averaged measurements.
# Test system: iBMDM (immortalised mouse bone-marrow-derived macrophages), LPS-stimulated
# Assay: mitochondrial superoxide (MitoSOX fluorescence) fold increase over unstimulated control; higher = more LPS-induced mitochondrial ROS (less inhibition)
# Settings: inhibitor concentration: 500 nM, LPS: 100 ng/ml
# In short: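 Immortalised mouse bone-marrow-derived macrophages in black 96-well plates were kept in phenol-red-free 1% FCS/DMEM for 20 h, pretreated 30 min with kinase inhibitors (500 nM), loaded with 1 μM MitoSox for 10 min and then given LPS (100 ng/ml). Fluorescence at excitation/emission 510/580 nm was read on a ClarioStar plate reader every 60 min for 4 h, with wells in triplicate. Mitochondrial superoxide is given as fold induction over untreated macrophages, averaged across replicates.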
compound,measurement,setting,value
Cc1cc(F)c(Nc2ncnc3cc(OCc4ccccc4)ccc23)cc1O,mitochondrial superoxide,time after LPS: 1 h,1.17 ± 0.075
same,mitochondrial superoxide,time after LPS: 2 h,1.11 ± 0.018
same,mitochondrial superoxide,time after LPS: 4 h,1.2 ± 0.016
CCOc1cc2ncc(C#N)c(Nc3ccc(OCc4ccccn4)c(Cl)c3)c2cc1NC(=O)/C=C/CN(C)C [Neratinib (HKI-272)],mitochondrial superoxide,time after LPS: 1 h,1.06 ± 0.1
same,mitochondrial superoxide,time after LPS: 2 h,1.19 ± 0.14
same,mitochondrial superoxide,time after LPS: 4 h,1.27 ± 0.092
O=C(NOCC1CC1)c1ccc(F)c(F)c1Nc1ccc(I)cc1Cl,mitochondrial superoxide,time after LPS: 1 h,1.57 ± 0.11
same,mitochondrial superoxide,time after LPS: 2 h,1.59 ± 0.071
same,mitochondrial superoxide,time after LPS: 4 h,1.9 ± 0.1
COc1cc2/c(=N/c3ccc(Br)cc3F)nc[nH]c2cc1OCC1CCN(C)CC1 [Vandetanib (ZD6474)],mitochondrial superoxide,time after LPS: 1 h,1.57 ± 0.036
same,mitochondrial superoxide,time after LPS: 2 h,1.63 ± 0.054
same,mitochondrial superoxide,time after LPS: 4 h,1.7 ± 0.077
Cc1cc(C(C)Nc2ccccc2)c2nc(N3CCOCC3)cc(=O)n2c1 (stereo unspecified),mitochondrial superoxide,time after LPS: 1 h,1.51 ± 0.032
same,mitochondrial superoxide,time after LPS: 2 h,1.66 ± 0.072
same,mitochondrial superoxide,time after LPS: 4 h,1.74 ± 0.094
O=c1cc(N2CCOCC2)oc2c(-c3ccccc3)cccc12,mitochondrial superoxide,time after LPS: 1 h,1.36 ± 0.075
same,mitochondrial superoxide,time after LPS: 2 h,1.41 ± 0.086
same,mitochondrial superoxide,time after LPS: 4 h,1.52 ± 0.035
CCN(CCO)CCCOc1ccc2c(Nc3cc(CC(=O)Nc4cccc(F)c4)[nH]n3)ncnc2c1 [Barasertib (AZD1152-HQPA)],mitochondrial superoxide,time after LPS: 1 h,1.33 ± 0.093
same,mitochondrial superoxide,time after LPS: 2 h,1.39 ± 0.13
same,mitochondrial superoxide,time after LPS: 4 h,1.44 ± 0.13
Cc1cc(Nc2nc(N[C@@H](C)c3ccc(F)cc3)c(C#N)cc2F)n[nH]1,mitochondrial superoxide,time after LPS: 1 h,1.09 ± 0.054
same,mitochondrial superoxide,time after LPS: 2 h,1.18 ± 0.028
same,mitochondrial superoxide,time after LPS: 4 h,1.31 ± 0.085
Cn1cc(-c2ccc3ncc(Cc4ccc5ncccc5c4)n3n2)cn1,mitochondrial superoxide,time after LPS: 1 h,1.24 ± 0.1
same,mitochondrial superoxide,time after LPS: 2 h,1.34 ± 0.053
same,mitochondrial superoxide,time after LPS: 4 h,1.61 ± 0.14
O=C(Cc1ccc(-c2ccc(OCCN3CCOCC3)cc2)cn1)NCc1ccccc1,mitochondrial superoxide,time after LPS: 1 h,1.31 ± 0.1
same,mitochondrial superoxide,time after LPS: 2 h,1.4 ± 0.1
same,mitochondrial superoxide,time after LPS: 4 h,1.61 ± 0.11
CNC(=O)c1cccc(-c2ccc3c(N4CCOC[C@@H]4C)nc(N4CCOC[C@@H]4C)nc3n2)c1,mitochondrial superoxide,time after LPS: 1 h,1.18 ± 0.058
same,mitochondrial superoxide,time after LPS: 2 h,1.46 ± 0.074
same,mitochondrial superoxide,time after LPS: 4 h,1.66 ± 0.1
COc1ccc(CNC(=O)Nc2ncc([N+](=O)[O-])s2)cc1,mitochondrial superoxide,time after LPS: 1 h,1.47 ± 0.037
same,mitochondrial superoxide,time after LPS: 2 h,1.54 ± 0.026
same,mitochondrial superoxide,time after LPS: 4 h,1.6 ± 0.096
